Data taken from PubChem BioAssay (Tox21).
Records with an inconclusive call do not appear. Active and inactive are the calls of the source. Unless noted, calls follow the shape of the dose curve; as a rule, active = well fitted curve in the direction sought with a large enough effect in the repeat runs; inconclusive = weak or mixed curves; inactive = no such curve, though single readings can be large; an effect the other way counts as inactive or inconclusive.

Tests used:
[1] = qHTS assay to identify small molecule antagonists of the retinoid acid receptor (RAR) signaling pathway - cell viability counter screen (AID 1159551); also: nearly all actives have a fitted effect of over 35% in size
Method in brief: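 Viability of C3RL4 cells is quantified from ATP by luminescence after 6 h treatment at 37 C with compounds and 1 uM retinol.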

[2] = target: Luciferin 4-monooxygenase (Photinus pyralis) (UniProt P08659); assay: qHTS assay to identify small molecule inhibitors of firefly luciferase (AID 1224835); also: series mostly up to about 120 µM; nearly all actives have a fitted effect of over 25% in size
Luciferin 4-monooxygenase (Photinus pyralis), sequence (P08659 whole entry, looked up): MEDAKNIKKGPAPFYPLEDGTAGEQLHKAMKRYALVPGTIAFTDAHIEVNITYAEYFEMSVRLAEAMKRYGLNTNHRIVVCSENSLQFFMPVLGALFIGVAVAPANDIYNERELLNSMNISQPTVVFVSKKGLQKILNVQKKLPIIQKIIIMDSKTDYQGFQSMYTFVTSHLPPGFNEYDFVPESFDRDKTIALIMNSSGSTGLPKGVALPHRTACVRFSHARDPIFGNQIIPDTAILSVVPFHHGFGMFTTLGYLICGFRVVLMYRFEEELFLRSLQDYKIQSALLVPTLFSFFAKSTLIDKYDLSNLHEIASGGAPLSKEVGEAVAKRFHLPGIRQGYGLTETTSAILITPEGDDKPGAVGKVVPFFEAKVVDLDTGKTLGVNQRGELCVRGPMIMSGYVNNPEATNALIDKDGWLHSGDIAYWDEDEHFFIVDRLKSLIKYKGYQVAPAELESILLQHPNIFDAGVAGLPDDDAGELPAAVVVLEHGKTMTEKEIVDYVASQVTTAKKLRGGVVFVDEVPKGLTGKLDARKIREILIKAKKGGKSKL
Method in brief: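 Biochemical qHTS: compounds run as interplate titrations against purified firefly enzyme, with D-luciferin and ATP each at its KM concentration. Light output recorded by CCD imaging.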

[3] = qHTS assay to identify small molecule agonists of the constitutive androstane receptor (CAR) signaling pathway - cell viability counter screen (AID 1224836); also: nearly all actives have a fitted effect of over 45% in size; also: potency is read from the fitted curve at half-maximal effect
Method in brief: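 23 h treatment, 37 C, 5% CO2. Cell line: HepG2 stably expressing hCAR with a CYP2B6-2.2kb construct. Co-treatment: PK11195, 0.75 uM final. Read-out: CellTiter-Fluor fluorescence intensity.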

[4] = qHTS assay to identify small molecule antagonists of the constitutive androstane receptor (CAR) signaling pathway - cell viability counter screen (AID 1224837); also: nearly all actives have a fitted effect of over 45% in size; also: potency is read from the fitted curve at half-maximal effect
Method in brief: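 In quantitative HTS format, compounds at 15 concentrations were applied to HepG2 cells double-transfected with hCAR and CYP2B6-2.2kb under 50 nM CITCO stimulation; live-cell protease activity was read after 23 hr via CellTiter-Fluor.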

[5] = target: Nuclear receptor subfamily 1 group I member 3 (Homo sapiens) (UniProt Q14994); assay: qHTS assay to identify small molecule antagonists of the constitutive androstane receptor (CAR) signaling pathway (AID 1224838); also: nearly all actives have a fitted effect of over 40% in size
Nuclear receptor subfamily 1 group I member 3 (Homo sapiens), sequence (Q14994 whole entry, looked up): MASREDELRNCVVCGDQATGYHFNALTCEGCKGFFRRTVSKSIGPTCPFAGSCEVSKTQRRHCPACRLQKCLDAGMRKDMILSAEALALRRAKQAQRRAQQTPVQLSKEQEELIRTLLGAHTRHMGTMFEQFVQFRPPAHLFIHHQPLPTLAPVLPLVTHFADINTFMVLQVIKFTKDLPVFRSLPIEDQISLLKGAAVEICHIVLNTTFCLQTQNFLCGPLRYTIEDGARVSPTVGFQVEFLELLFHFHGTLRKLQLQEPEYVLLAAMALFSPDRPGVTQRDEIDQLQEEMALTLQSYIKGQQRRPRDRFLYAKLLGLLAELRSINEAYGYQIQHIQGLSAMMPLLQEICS
Method in brief: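 CITCO-stimulated (50 nM final) HepG2 cells stably transfected with hCAR and CYP2B6-2.2kb luciferase were exposed to compounds at 15 concentrations for 24 h at 37 C/5% CO2. A luciferase reagent was added and luminescence recorded after 30 min.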

[6] = target: Nuclear receptor subfamily 1 group I member 3 (Homo sapiens) (UniProt Q14994); assay: qHTS assay to identify small molecule agonists of the constitutive androstane receptor (CAR) signaling pathway (AID 1224839); also: nearly all actives have a fitted effect of over 15% in size; also: potency is read from the fitted curve at half-maximal effect
Method in brief: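 Compounds tested at 15 concentrations on HepG2 cells stably harbouring hCAR and CYP2B6-2.2kb reporter constructs, co-treated with PK11195 (0.75 uM final), 24 h at 37 C; luminescent reporter signal quantified.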

[7] = qHTS assay to identify small molecule antagonists of the estrogen related receptor signaling pathway with the pleiotropic PPARgamma coactivator (PGC) from Tox21 10K library - cell viability counter screen (AID 1224840; active = well fitted cell-killing curve with a large enough effect in the repeat runs, not every such curve was filed as active; also: nearly all actives have a fitted effect of over 40% in size; also: potency is read from the fitted curve at half-maximal effect)
Method in brief: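 Viability counter screen, PGC/ERR cells: 17.5 h compound exposure at 37 C, CellTiter-Fluor fluorescence endpoint.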

[8] = qHTS assay to identify small molecule antagonists of the estrogen related receptor signaling pathway with the pleiotropic PPARgamma coactivator (PGC) from Tox21 10K library (AID 1224841; call rule not given here; also: potency is read from the fitted curve at half-maximal effect; actives are mostly falling curves and most rising ones were filed inactive; nearly all actives have a fitted effect of over 50% in size)
Method in brief: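 In the PGC/ERR line, DMSO solutions of test chemicals are pin-delivered to 2,000 cells/well six hours after dispensing. Following eighteen hours' incubation, One-Glo reagent is added and luminescence recorded.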

[9] = qHTS assay to identify small molecule agonists of the estrogen related receptor signaling pathway with the pleiotropic PPARgamma coactivator (PGC) from Tox21 10K library (AID 1224842); also: nearly all actives have a fitted effect of over 15% in size
Method in brief: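 PGC/ERR reporter cell line, 2,000 cells per well, incubated 6 h at 37 C before 23 nL compound in DMSO was added. After 18 h at 37 C, One-Glo luminescence read following 30 min at room temperature.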

[10] = target: Thyrotropin receptor (Homo sapiens) (UniProt P16473); assay: qHTS assay to identify small molecule agonists of the thyroid stimulating hormone receptor (TSHR) signaling pathway (AID 1224843; calls by dose curve; also: nearly all actives have a fitted effect of over 45% in size; also: potency is read from the fitted curve at half-maximal effect)
Thyrotropin receptor (Homo sapiens), sequence (P16473 whole entry, looked up): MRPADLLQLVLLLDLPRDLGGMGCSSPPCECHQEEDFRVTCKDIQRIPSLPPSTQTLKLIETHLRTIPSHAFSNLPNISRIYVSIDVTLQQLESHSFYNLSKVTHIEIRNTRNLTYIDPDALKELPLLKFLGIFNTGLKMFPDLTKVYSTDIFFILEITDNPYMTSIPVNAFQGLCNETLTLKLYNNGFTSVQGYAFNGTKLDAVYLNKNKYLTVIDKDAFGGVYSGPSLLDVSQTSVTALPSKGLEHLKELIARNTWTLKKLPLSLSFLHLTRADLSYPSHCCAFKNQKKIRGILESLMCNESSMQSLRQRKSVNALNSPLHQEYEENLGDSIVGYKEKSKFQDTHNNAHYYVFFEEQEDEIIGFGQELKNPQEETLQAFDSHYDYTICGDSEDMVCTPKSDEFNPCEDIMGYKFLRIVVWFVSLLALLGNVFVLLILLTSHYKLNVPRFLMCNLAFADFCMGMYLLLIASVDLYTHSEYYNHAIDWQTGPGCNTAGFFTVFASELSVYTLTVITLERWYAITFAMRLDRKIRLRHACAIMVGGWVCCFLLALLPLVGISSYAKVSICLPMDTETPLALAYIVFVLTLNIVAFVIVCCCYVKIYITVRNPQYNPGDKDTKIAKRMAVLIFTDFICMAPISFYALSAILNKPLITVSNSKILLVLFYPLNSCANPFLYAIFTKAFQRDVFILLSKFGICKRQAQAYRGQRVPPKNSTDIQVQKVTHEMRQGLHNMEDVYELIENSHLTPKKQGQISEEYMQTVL
Method in brief: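 Agonist-mode screen: TSHR HEK293 cells received test chemicals for half an hour at room temperature, then HTRF cAMP detection reagents for one hour prior to fluorescence measurement. Each chemical ran as a 15-concentration series, triplicated.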

[11] = qHTS assay to identify small molecule antagonists of the estrogen related receptor (ERR) signaling pathway from Tox21 library - cell viability counter screen (AID 1224834); also: nearly all actives have a fitted effect of over 30% in size; also: potency is read from the fitted curve at half-maximal effect
Method in brief: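 In this quantitative HTS format, ERR cells receive compounds in DMSO and are incubated for 17.5 h at 37 C. Live-cell protease activity is then detected with CellTiter-Fluor.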

[12] = qHTS assay to identify small molecule antagonists of the retinoic acid receptor (RAR) signaling pathway (AID 1159552; also: nearly all actives have a fitted effect of over 50% in size; also: potency is read from the fitted curve at half-maximal effect)
Method in brief: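 Test chemicals and DMSO controls were pin-transferred onto C3RL4 cells a day after seeding; retinol (1 uM final) followed at once. Luminescent reporter output was quantified after 6 hr of co-incubation and 30 min with detection reagent.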

[13] = qHTS assay to identify small molecule antagonists of the estrogen related receptor signaling pathway with the pleiotropic PPARgamma coactivator (PGC) cell viability counter screen (AID 1224822; also: potency is read from the fitted curve at half-maximal effect)
Method in brief: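 Viable cell signal (CellTiter-Fluor, 30 min, 37 C/5% CO2) was measured in PGC/ERR cells after a 17.5 h compound incubation.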

Measured: Potency

CCCCOCN(C(=O)CCl)c1c(CC)cccc1CC
active: [6] 27.3 µM | [8] 12.2 µM
not listed: [11] | [12] | [13]
inactive: all other assays above

N#Cc1ccc(O)cc1
inactive: [1] | [11] | [2] | [4] | [6] | [7] | [10]

N#Cc1c(-c2ccc(Cl)cc2)[nH]c(C(F)(F)F)c1Br
active: [12] 0.545 µM | [4] 1.22 µM | [7] 1.54 µM | [8] 0.486 µM
inactive: [6] | [9] | [10]

O=[N+]([O-])O.O=[N+]([O-])O.[Cd]
inactive: [1]
active: [11] 9.69 µM | [4] 6.11 µM | [7] 3.06 µM

CCCCCCCCc1ccc(O)cc1
inactive: [12] | [5] | [10]
active: [13] 52.4 µM | [11] 61.5 µM | [6] 48.9 µM

COP(=O)(OC)SCn1c(=O)oc2cc(Cl)cnc21
inactive: [1] | [2] | [6] | [7] | [9]
active: [3] 30.6 µM | [10] 24.3 µM
